Assay results taken from ChEMBL document CHEMBL4513134, “CO-ADD screening of University of Queensland (Australia) compounds” (2021).
Results with a measured potency or affinity are listed apart.

Columns and labels:
Staphylococcus aureus = conditions: Concentration 32 ug.mL-1; ASSAY_TEST Inhibition of Bacterial Growth; detection method Absorption (OD600); MEDIA CAMHB; plate type 384well; NBS; CORNING #3640; time 18 hr
Escherichia coli = conditions: Concentration 32 ug.mL-1; ASSAY_TEST Inhibition of Bacterial Growth; detection method Absorption (OD600); MEDIA CAMHB; plate type 384well; NBS; CORNING #3640; time 18 hr

Compound	Inhibition (Staphylococcus aureus) [%]	Inhibition (Escherichia coli) [%]
CC(NC(=O)c1ncc([N+](=O)[O-])n1C)c1ccc(F)cc1 (stereo not given)	34.68	2.11
Cn1c([N+](=O)[O-])cnc1C(=O)NC1CC1	-13.42	-3.03
Cn1c([N+](=O)[O-])cnc1C(=O)NCc1ccc(OC(F)(F)F)cc1	35.57	3.65
Cn1c([N+](=O)[O-])cnc1C(=O)N1CCCC1	47.23	5.01
Cn1c([N+](=O)[O-])cnc1C(=O)N1CCOCC1	46.51	8.52
Cn1c([N+](=O)[O-])cnc1C(=O)NCc1ccc(F)cc1	28.26	3.69
Cc1ccc(CCNC(=O)c2ncc([N+](=O)[O-])n2C)cc1	48.13	11.97
Cn1c([N+](=O)[O-])cnc1C(=O)NCc1ccccn1.O=C(O)C(F)(F)F	45.26	-0.31
CN(C)C(=O)c1ncc([N+](=O)[O-])n1C	42.28	6.99
Cn1c([N+](=O)[O-])cnc1C(=O)NCc1cccc(OC(F)(F)F)c1	39.06	5.07
